Data published in PubChem BioAssay AID1159580 (chemical genetic matrix, 2015).
Hit rate of the full screen: of about 5,500 compounds, about 2,000 (36%) were called active. Roughly 18% stayed inconclusive and do not appear here. Rule as the data show it: active = normalized growth mostly below about 0.91 (no sharp cut-off); inconclusive = no clear call, values can overlap the other calls; inactive = mostly above about 0.92. The list shows a part of the results.

Test: chemical genetic growth profiling, strain panel (AID 1159580);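 also: tested at 20 µM; growth read once vehicle control cultures reached saturation at 30 °C; 1 = growth at the plate median or of vehicle wells; lower values mean less growth of the strain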
Details: growth OD

Measured: normalized growth

CC1(C)OC(=O)NC1=O
inactive: S. cerevisiae deletion strains, locus YJR075W, strain HOC1, stronger effect = lower value 0.981 | S. cerevisiae deletion strains, locus YKL009W, strain mrt4, stronger effect = lower value 0.966 | S. cerevisiae deletion strains, locus YKL068W, stronger effect = lower value 0.988 | S. cerevisiae deletion strains, locus YKL085W, strain MDH1 (second series), stronger effect = lower value 1.06 | S. cerevisiae deletion strains, locus YKL085W, strain MDH1, stronger effect = lower value 1.06 | S. cerevisiae deletion strains, locus YKL160W, strain elf1, stronger effect = lower value 1.01 | S. cerevisiae deletion strains, locus YKR001C, strain vps1, stronger effect = lower value 1.01 | S. cerevisiae deletion strains, locus YKR026C, strain gcn3, stronger effect = lower value 0.994 | S. cerevisiae deletion strains, locus YKR091W, strain srl3, stronger effect = lower value 1.01 | S. cerevisiae deletion strains, locus YLL001W, strain dnm1, stronger effect = lower value 1.02 | S. cerevisiae deletion strains, locus YLL026W, stronger effect = lower value 1.01 | S. cerevisiae deletion strains, locus YLL041C, strain sdh2, stronger effect = lower value 1.01 | S. cerevisiae deletion strains, locus YLR027C, strain aat2, stronger effect = lower value 1.01 | S. cerevisiae deletion strains, locus YLR039C, strain RIC1, stronger effect = lower value 1.02 | S. cerevisiae deletion strains, locus YLR058C, strain SHM2, stronger effect = lower value 0.983 | S. cerevisiae deletion strains, locus YLR102C, strain apc9, stronger effect = lower value 0.981 | S. cerevisiae deletion strains, locus YLR113W, strain HOG1, stronger effect = lower value 1.02 | S. cerevisiae deletion strains, locus YLR221C, strain rsa3, stronger effect = lower value 0.991 | S. cerevisiae deletion strains, locus YLR258W, strain gsy2, stronger effect = lower value 1 | S. cerevisiae deletion strains, locus YLR262C, strain YPT6 (second series), stronger effect = lower value 1.03 | S. cerevisiae deletion strains, locus YLR262C, strain YPT6, stronger effect = lower value 0.97 | S. cerevisiae deletion strains, locus YLR268W, strain sec22, stronger effect = lower value 0.989 | S. cerevisiae deletion strains, locus YLR320W, strain mms22, stronger effect = lower value 0.975 | S. cerevisiae deletion strains, locus YLR330W, strain CHS5, stronger effect = lower value 0.996 | S. cerevisiae deletion strains, locus YLR342W, strain FKS1 (second series), stronger effect = lower value 1.04 | S. cerevisiae deletion strains, locus YLR342W, strain FKS1, stronger effect = lower value 1.02 | S. cerevisiae deletion strains, locus YLR357W, strain rsc2, stronger effect = lower value 1.03 | S. cerevisiae deletion strains, locus YLR370C, strain arc18, stronger effect = lower value 1.02 | S. cerevisiae deletion strains, locus YLR371W, strain rom2, stronger effect = lower value 0.98 | S. cerevisiae deletion strains, locus YLR384C, strain iki3, stronger effect = lower value 1.01 | S. cerevisiae deletion strains, locus YLR418C, strain cdc73, stronger effect = lower value 0.958 | S. cerevisiae deletion strains, locus YML016C, strain PPZ1, stronger effect = lower value 0.997 | S. cerevisiae deletion strains, locus YML032C, strain rad52, stronger effect = lower value 0.98 | S. cerevisiae deletion strains, locus YML120C, strain ndi1, stronger effect = lower value 1.02 | S. cerevisiae deletion strains, locus YML124C, strain tub3, stronger effect = lower value 0.983 | S. cerevisiae deletion strains, locus YMR058W, strain fet3, stronger effect = lower value 1.03 | S. cerevisiae deletion strains, locus YMR078C, strain ctf18, stronger effect = lower value 0.971 | S. cerevisiae deletion strains, locus YMR125W, strain sto1, stronger effect = lower value 1.05 | S. cerevisiae deletion strains, locus YMR129W, stronger effect = lower value 1.01 | S. cerevisiae deletion strains, locus YMR205C, strain PFK2, stronger effect = lower value 1.02 | S. cerevisiae deletion strains, locus YMR223W, strain ubp8, stronger effect = lower value 0.964 | S. cerevisiae deletion strains, locus YMR231W, strain pep5, stronger effect = lower value 1.01 | S. cerevisiae deletion strains, locus YMR263W, strain SAP30, stronger effect = lower value 0.981 | S. cerevisiae deletion strains, locus YMR307W, strain GAS1, stronger effect = lower value 1.05 | S. cerevisiae deletion strains, locus YNL067W, strain RPL9B, stronger effect = lower value 0.972 | S. cerevisiae deletion strains, locus YNL071W, strain lat1, stronger effect = lower value 1 | S. cerevisiae deletion strains, locus YNL153C, strain GIM3, stronger effect = lower value 0.989 | S. cerevisiae deletion strains, locus YNL183C, strain NPR1, stronger effect = lower value 0.975 | S. cerevisiae deletion strains, locus YNL209W, strain ssb2, stronger effect = lower value 0.996 | S. cerevisiae deletion strains, locus YNL233W, strain BNI4, stronger effect = lower value 0.983 | S. cerevisiae deletion strains, locus YNL248C, strain rpa49, stronger effect = lower value 1.07 | S. cerevisiae deletion strains, locus YNL250W, strain rad50, stronger effect = lower value 0.967 | S. cerevisiae deletion strains, locus YNL271C, strain bni1, stronger effect = lower value 0.966 | S. cerevisiae deletion strains, locus YNL298W, strain CLA4, stronger effect = lower value 0.971 | S. cerevisiae deletion strains, locus YNL307C, strain MCK1, stronger effect = lower value 0.983 | S. cerevisiae deletion strains, locus YNL322C, strain KRE1 (second series), stronger effect = lower value 1.01 | S. cerevisiae deletion strains, locus YNL322C, strain KRE1, stronger effect = lower value 1.01 | S. cerevisiae deletion strains, locus YNR049C, strain mso1, stronger effect = lower value 1.01 | S. cerevisiae deletion strains, locus YNR052C, strain pop2, stronger effect = lower value 0.971 | S. cerevisiae deletion strains, locus YOL006C, strain TOP1, stronger effect = lower value 0.926 | S. cerevisiae deletion strains, locus YOL012C, strain htz1 0.866 | S. cerevisiae deletion strains, locus YOL147C, strain pex11, stronger effect = lower value 0.973 | S. cerevisiae deletion strains, locus YOR001W, strain rrp6, stronger effect = lower value 1.02 | S. cerevisiae deletion strains, locus YOR061W, strain CKA2, stronger effect = lower value 0.994 | S. cerevisiae deletion strains, locus YOR069W, strain VPS5, stronger effect = lower value 0.991 | S. cerevisiae deletion strains, locus YOR070C, strain gyp1, stronger effect = lower value 0.999 | S. cerevisiae deletion strains, locus YOR080W, strain dia2, stronger effect = lower value 1.02 | S. cerevisiae deletion strains, locus YOR083W, strain WHI5, stronger effect = lower value 0.987 | S. cerevisiae deletion strains, locus YOR106W, strain vam3, stronger effect = lower value 1.03 | S. cerevisiae deletion strains, locus YOR136W, strain idh2, stronger effect = lower value 0.974 | S. cerevisiae deletion strains, locus YOR144C, strain elg1, stronger effect = lower value 0.976 | S. cerevisiae deletion strains, locus YOR184W, strain ser1, stronger effect = lower value 0.966 | S. cerevisiae deletion strains, locus YOR231W, strain MKK1, stronger effect = lower value 1.04 | S. cerevisiae deletion strains, locus YOR265W, strain rbl2, stronger effect = lower value 1.01 | S. cerevisiae deletion strains, locus YOR270C, strain vph1, stronger effect = lower value 1.07 | S. cerevisiae deletion strains, locus YOR290C, strain snf2, stronger effect = lower value 1.02 | S. cerevisiae deletion strains, locus YOR316C, strain cot1, stronger effect = lower value 0.98 | S. cerevisiae deletion strains, locus YPL051W, strain arl3, stronger effect = lower value 1.01 | S. cerevisiae deletion strains, locus YPL078C, strain atp4, stronger effect = lower value 1.01 | S. cerevisiae deletion strains, locus YPL106C, strain sse1, stronger effect = lower value 0.997 | S. cerevisiae deletion strains, locus YPL240C, strain hsp82, stronger effect = lower value 0.996 | S. cerevisiae deletion strains, locus YPL256C, strain CLN2, stronger effect = lower value 1.08 | S. cerevisiae deletion strains, locus YPR119W, strain clb2, stronger effect = lower value 0.977 | S. cerevisiae deletion strains, locus YPR141C, strain kar3, stronger effect = lower value 0.958 | S. cerevisiae deletion strains, locus YPR163C, strain tif3, stronger effect = lower value 0.982 | S. cerevisiae deletion strains, locus YPR167C, strain met16, stronger effect = lower value 0.972 | S. cerevisiae deletion strains, strain wtn01, stronger effect = lower value 0.982 | S. cerevisiae strains, strain wild type, stronger effect = lower value 0.998
